Five compounds from PubChem BioAssay (NCATS) can be followed below.

Records with an inconclusive call do not appear. Active and inactive are the calls of the source. Unless noted, calls come from the whole dose curve; as a rule, active = well fitted curve in the direction sought with a large enough effect; inconclusive = small, poorly fitted or top-dose-only effect, or another doubt; inactive = no such curve, though single readings can be large; an effect the other way counts as inactive or inconclusive.

The subject of assay [1] is Zika virus NS2B-NS3 protease (linked construct). Kind of assay: Primary screen NINDS Rhodamine qHTS for Zika virus inhibitors (AID 1347160). Note: % is set by controls: 0 for no effect and ±100 for the full control effect; nearly all actives have a fitted effect of over 55% in size. Summed up: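 Purified linked NS2B-NS3 protease (NS2B hydrophilic domain joined to NS3 protease by flexible linker), 25 nM in 10 mM Tris-HCl pH 8.0, 0.01% Tween 20. Compounds titrated, 15 min preincubation at room temperature; 1.5 microM Rhodamine110 substrate, FITC fluorescence change over 15 min.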
A general note: qHTS replaces the single test concentration by a dilution series.

Assay [2] has as its target Calcium and integrin-binding protein 1 (Homo sapiens) (UniProt Q99828). As to the kind of experiment: Primary qHTS for Identification of Calcium Integrin Binding Protein 1 (CIB1) Competitor (AID 1508620).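 Note: GST tagged CIB1 binding a fluorescein labelled alphaIIb integrin peptide tracer; top concentration of the series differs between compounds; % is set by controls: 0 for no effect and ±100 for the full control effect.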 The procedure, abridged:
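Fluorescence polarization competition: CIB1-GST (1 uM final) preincubated with compound 15 min at room temperature, then FITC-labeled alphaIIb peptide (100 nM final) added for another 15 min. Polarization read at Ex 480/Em 540.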

The nature of assay [3]: Primary qHTS for inhibitors of nuclear receptor binding SET domain protein 2 (NSD2) in an isogenic RCH-ACV NSD2 p.E1099K mutant (9B) (AID 1645876). Note: potency is the fitted concentration of half-maximal effect; nearly all actives have a fitted effect of over 70% in size.
A short description of assay [4]: Primary qHTS for inhibitors of nuclear receptor binding SET domain protein 2 (NSD2) in an RCH-ACV wild type WT cells (2C) (AID 1645877). Note: potency is the fitted concentration of half-maximal effect; nearly all actives have a fitted effect of over 70% in size.
In assay [5] the target is Catechol O-methyltransferase (Homo sapiens) (UniProt P21964). As to the kind of experiment: Confirmatory Screen for Target Class Profiling of Small Molecule Inhibitors of Methyltransferases (AID 1745852). For activity change, negative = inhibition: % is set by controls: 0 for no effect and ±100 for the full control effect. The conditions noted are these: MTase-Glo luminescence, SAH detection, recombinant enzyme; measured here: COMT max response; stronger effect = lower value.
Assay [6] concerns the target Guanidinoacetate N-methyltransferase (Homo sapiens) (UniProt Q14353). The description is as above. The conditions noted are these: activity change, negative = inhibition: at 57.3 µM (top of the series) unless noted.
For assay [7], the target named is Nicotinamide N-methyltransferase (Homo sapiens) (UniProt P40261). Described as above. The note with it: MTase-Glo luminescence, SAH detection, recombinant enzyme; measured here: NNMT max response; stronger effect = lower value.
The target of assay [8] is Phenylethanolamine N-methyltransferase (Homo sapiens) (UniProt P11086). Described as above. The note with it: MTase-Glo luminescence, SAH detection, recombinant enzyme; measured here: PNMT max response; stronger effect = lower value.
Assay [9] has as its target Glutathione peroxidase 1 (Homo sapiens) (UniProt P07203). As to the kind of experiment: Primary qHTS Assay for Inhibitors of Recombinant Selenoprotein Glutathione Peroxidase 1 (GPX1) (AID 1845191). Note: nearly all actives have a fitted effect of over 65% in size. The procedure, abridged: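 Recombinant GPX1 (10 nM final) was preincubated with compound for 30 min at room temperature, then reacted with 1 mM GSH, 0.5 mM CHP, 0.5 mM NADPH and 100 nM glutathione reductase; NADPH fluorescence (340/450 nm) was read at 0 and 15 min.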

The target of assay [10] is Phospholipid hydroperoxide glutathione peroxidase GPX4 (Homo sapiens) (UniProt P36969). Kind of assay: Primary qHTS Assay for Inhibitors of Recombinant Selenoprotein Glutathione Peroxidase 4 (GPX4) (AID 1845192). Note: % is set by controls: 0 for no effect and ±100 for the full control effect; nearly all actives have a fitted effect of over 65% in size. The note with it: outcome: dose series up to 50 µM unless noted. The procedure, abridged: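 GR-coupled readout: 100 nM GR, 1 mM GSH, 0.5 mM NADPH; NADPH fluorescence (ex 340/em 450 nm) read at t=0 and after 15 min RT. GPX4 200 nM, preincubated 30 min with compound; substrate 0.5 mM CHP.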

Assay [11] concerns the target Luciferin 4-monooxygenase (Photinus pyralis) (UniProt P08659). Kind of assay: Primary firefly luciferase (FLuc) qHTS assay for identification of artifact compounds. (AID 1845220).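 For activity change, negative = inhibition: plate controls were DMSO vehicle for no effect and no enzyme for full effect.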 Note: nearly all actives have a fitted effect of over 60% in size. Summed up: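 Reaction readout was CCD-imaged luminescence, taken 5 min after adding 10 nM purified firefly enzyme to compound-treated wells holding 10 uM luciferin and ATP in pH 7.6 buffer.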

The subject of assay [12] is Nanoluciferase (engineered Oplophorus gracilirostris luciferase). Kind of assay: Primary Nanoluciferase (NLuc) qHTS assay for identification of artifact compounds. (AID 1845222).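 Note: NLuc secreted into diluted conditioned medium of S16 cells; 0% = DMSO and -100% = no enzyme.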 Summed up:
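Concentration-response data were obtained by luminescence after 5 min with Nano-Glo substrate at 1:100. The enzyme was diluted S16 NLuc-expressing cell medium, preincubated with compound for 15 min at RT. Curves were fitted with a 4-parameter Hill model.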

Assay [13] can be described thus: Primary redox qHTS assay for identification of artifact compounds. (AID 1845223).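 Note: 0% = DMSO and 100% = reference compound.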 Summed up:
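Amplex Red (25 uM) and HRP (250 mU/mL) in HBSS, with compounds for 15 min, then 250 uM DTT for 30 min, room temperature, dark. Fluorescence 525/598 nm read; normalized to DMSO and 10 uM DA3003; Hill fit.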

Assay [14] is described as follows: qHTS drug screen for cell cycle checkpoint inhibitors in PARPi-resistant BRCA-mutant ovarian cancer cell lines. (AID 1963452; calls by dose curve). The conditions noted are these: PEO1/OlaR viability, CellTiter-Glo luminescence, 96 h, stronger effect = lower value. Summed up: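 PEO1, PEO4 and PEO1/OlaR ovarian cancer cells, 600 per well, exposed 96 h at 37C to a dilution series. Viability read by CellTiter-Glo luminescence, normalized to DMSO and empty wells; activity summarized as Z-AUC.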

The next assay relates to CASKI. As to the kind of experiment: Primary qHTS to identify gynecologic anti-cancer compounds using libraries of approved drugs and bioactive compounds (AID 1345084). Note: nearly all actives have a fitted effect of over 55% in size. Note: potency is the fitted concentration of half-maximal effect. The note with it: Gynecologic cancer cell panel viability, ATPlite luminescence, 48 h; series mostly up to 57.5 µM. Summed up: (§1)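 Cytotoxicity screen measuring ATP content by luciferase luminescence. Each compound is applied at five concentrations for 48 h at 37 C with 5% CO2.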

The test system of the next assay is Es-2. The description is as above. The note with it: Gynecologic cancer cell panel viability, ATPlite luminescence, 48 h; series mostly up to 57.5 µM. Summed up: as §1
Background: Cellular ATP, detected with luciferase, serves as a proxy for viable cell number.

For another assay, the system named is HeLa. The assay is described as above. The note with it: Gynecologic cancer cell panel viability, ATPlite luminescence, 48 h; series mostly up to 57.5 µM. The procedure, abridged:
as §1

A further assay concerns Hek293T. Described as above. The conditions noted are these: Gynecologic cancer cell panel viability, ATPlite luminescence, 48 h, control line for the selectivity index; series mostly up to 57.5 µM. Summed up: as §1
Another assay has as its system JEG-3. The assay is described as above. The conditions noted are these: Gynecologic cancer cell panel viability, ATPlite luminescence, 48 h; series mostly up to 57.5 µM. Summed up:
as §1

Another assay concerns OV90. Described as above. The note with it: Gynecologic cancer cell panel viability, ATPlite luminescence, 48 h; series mostly up to 57.5 µM. The procedure, abridged: as §1
Another assay concerns PA-1. Described as above. The conditions noted are these: Gynecologic cancer cell panel viability, ATPlite luminescence, 48 h; series mostly up to 57.5 µM. Summed up:
as §1

The next assay has as its system Tov-21-G. The description is as above. The conditions noted are these: Gynecologic cancer cell panel viability, ATPlite luminescence, 48 h; series mostly up to 57.5 µM. The procedure, abridged:
as §1

The subject of another assay is Tov112D. The assay is described as above. The conditions noted are these: Gynecologic cancer cell panel viability, ATPlite luminescence, 48 h; series mostly up to 57.5 µM. Summed up:
as §1

Assay [15] concerns Zika virus NS2B-NS3 protease (unlinked complex). Kind of assay: Primary screen GU Rhodamine qHTS for Zika virus inhibitors: Unlinked NS2B-NS3 protease assay (AID 1347159). Note: % is set by controls: 0 for no effect and ±100 for the full control effect; nearly all actives have a fitted effect of over 60% in size. The procedure, abridged:
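Noncovalent NS2B hydrophilic domain–NS3 protease domain complex (25 nM) preincubated 15 min at room temperature with compounds (up to 114 microM) in 10 mM Tris-HCl pH 8.0, 0.01% Tween 20; 1.5 microM Rhodamine110 substrate added, fluorescence change over 15 min fitted to Hill equation.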

In assay [16] the target is Cytochrome P450 2C9 (Homo sapiens) (UniProt P11712). As to the kind of experiment: Cytochrome P450 family 2 subfamily C member 9 (CYP2C9) small molecule antagonists: luciferase biochemical (cell-free) qHTS assay (AID 1645842; active = well fitted curve in the direction sought with a large enough effect in the repeat runs; an effect the other way counts as inactive or inconclusive; note: potency is the fitted concentration of half-maximal effect; nearly all actives have a fitted effect of over 55% in size). The procedure, abridged:
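Luminescence, after 20 min with luciferin detection reagent, reflected CYP2C9 turnover during a 1 h NADPH-driven reaction at 37C. Enzyme-substrate mix contained 0.4% bovine serum albumin and was preincubated with compound 10 min at room temperature.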

The nature of assay [17]: Primary fluorescence-based thiol-reactive (MSTI) qHTS assay for identification of artifact compounds. (AID 1845221).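 Note: thiol-reactive compounds lower the probe fluorescence signal; nearly all actives have a fitted effect of over 65% in size.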 The procedure, abridged:
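Curve-fitted percent inhibition (4-parameter Hill) derived from fluorescence, Ex 525/Em 598 nm, scaled with Acetyl-MSTI and MSTI; 1 h incubation at room temperature.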

The subject of another assay is C33A. Kind of assay: Primary qHTS to identify gynecologic anti-cancer compounds using libraries of approved drugs and bioactive compounds (AID 1345084). Note: nearly all actives have a fitted effect of over 55% in size. Note: potency is the fitted concentration of half-maximal effect. The note with it: Gynecologic cancer cell panel viability, ATPlite luminescence, 48 h; series mostly up to 57.5 µM. The procedure, abridged: as §1
In the next assay the test system is SKOV3. The assay is described as above. The conditions noted are these: Gynecologic cancer cell panel viability, ATPlite luminescence, 48 h; series mostly up to 57.5 µM. Summed up: as §1
A short description of assay [18]: P-glycoprotein substrates identified in KB-8-5-11 adenocarcinoma cell line, qHTS therapeutic library screen (AID 1346987). Note: potency is the fitted concentration of half-maximal effect; nearly all actives have a fitted effect of over 65% in size. Summed up:
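Steps: plate 500 KB-8-5-11 cells/well in DMEM + 10% FCS (colchicine removed); pin compounds in dose-response; incubate 72 h, 37 degree C, 5% CO2; add CellTiter-Glo, 5 min; read luminescence.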

Assay [19] addresses Cytochrome P450 2D6 (Homo sapiens) (UniProt P10635). Kind of assay: Cytochrome P450 family 2 subfamily D member 6 (CYP2D6) small molecule antagonists: luciferase biochemical (cell-free) qHTS assay (AID 1645840; active = well fitted curve in the direction sought with a large enough effect in the repeat runs; an effect the other way counts as inactive or inconclusive). The procedure, abridged:
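P450-Glo luminescent screen: recombinant CYP2D6 enzyme–proluciferin substrate mix preincubated with compound 10 min at room temperature, then NADPH regeneration added for 1 h at room temperature. Detection reagent added for 20 min; luciferin light read as relative luminescence units.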

Chain of Calcium and integrin-binding protein 1 (Homo sapiens) (Q99828 whole entry, looked up): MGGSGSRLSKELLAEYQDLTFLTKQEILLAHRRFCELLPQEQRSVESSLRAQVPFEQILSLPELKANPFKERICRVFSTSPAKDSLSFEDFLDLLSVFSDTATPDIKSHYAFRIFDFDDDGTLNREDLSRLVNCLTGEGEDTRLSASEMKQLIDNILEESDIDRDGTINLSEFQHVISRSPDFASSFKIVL
Chain of Phospholipid hydroperoxide glutathione peroxidase GPX4 (Homo sapiens) (P36969 whole entry, looked up): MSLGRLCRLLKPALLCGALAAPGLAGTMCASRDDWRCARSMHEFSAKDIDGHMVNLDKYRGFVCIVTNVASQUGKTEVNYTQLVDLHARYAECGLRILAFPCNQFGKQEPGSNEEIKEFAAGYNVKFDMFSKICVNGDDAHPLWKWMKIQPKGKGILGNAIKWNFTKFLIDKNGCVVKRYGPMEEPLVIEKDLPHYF
Chain of Glutathione peroxidase 1 (Homo sapiens) (P07203 whole entry, looked up): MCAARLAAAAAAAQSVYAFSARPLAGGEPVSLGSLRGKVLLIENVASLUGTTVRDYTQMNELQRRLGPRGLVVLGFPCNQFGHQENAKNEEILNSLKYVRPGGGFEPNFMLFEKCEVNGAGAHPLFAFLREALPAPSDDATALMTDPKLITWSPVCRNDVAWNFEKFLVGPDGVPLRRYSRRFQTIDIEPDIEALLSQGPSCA
Chain of Phenylethanolamine N-methyltransferase (Homo sapiens) (P11086 whole entry, looked up): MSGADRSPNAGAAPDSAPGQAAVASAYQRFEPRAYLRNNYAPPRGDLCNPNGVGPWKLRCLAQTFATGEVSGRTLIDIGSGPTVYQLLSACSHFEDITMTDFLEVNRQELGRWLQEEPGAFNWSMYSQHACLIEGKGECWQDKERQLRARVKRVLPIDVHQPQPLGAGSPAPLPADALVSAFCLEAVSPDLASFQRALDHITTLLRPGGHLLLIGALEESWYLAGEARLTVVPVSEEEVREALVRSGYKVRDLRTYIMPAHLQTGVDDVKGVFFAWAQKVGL
Chain of Nicotinamide N-methyltransferase (Homo sapiens) (P40261 whole entry, looked up): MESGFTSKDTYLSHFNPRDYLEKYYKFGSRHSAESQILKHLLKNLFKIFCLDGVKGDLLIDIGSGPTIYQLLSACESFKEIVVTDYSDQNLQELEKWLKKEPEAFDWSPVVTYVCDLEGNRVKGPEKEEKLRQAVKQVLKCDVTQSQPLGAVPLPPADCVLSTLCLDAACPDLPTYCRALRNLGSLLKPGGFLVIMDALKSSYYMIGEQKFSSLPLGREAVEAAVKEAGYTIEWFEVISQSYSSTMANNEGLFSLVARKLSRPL
Chain of Cytochrome P450 2C9 (Homo sapiens) (P11712 whole entry, looked up): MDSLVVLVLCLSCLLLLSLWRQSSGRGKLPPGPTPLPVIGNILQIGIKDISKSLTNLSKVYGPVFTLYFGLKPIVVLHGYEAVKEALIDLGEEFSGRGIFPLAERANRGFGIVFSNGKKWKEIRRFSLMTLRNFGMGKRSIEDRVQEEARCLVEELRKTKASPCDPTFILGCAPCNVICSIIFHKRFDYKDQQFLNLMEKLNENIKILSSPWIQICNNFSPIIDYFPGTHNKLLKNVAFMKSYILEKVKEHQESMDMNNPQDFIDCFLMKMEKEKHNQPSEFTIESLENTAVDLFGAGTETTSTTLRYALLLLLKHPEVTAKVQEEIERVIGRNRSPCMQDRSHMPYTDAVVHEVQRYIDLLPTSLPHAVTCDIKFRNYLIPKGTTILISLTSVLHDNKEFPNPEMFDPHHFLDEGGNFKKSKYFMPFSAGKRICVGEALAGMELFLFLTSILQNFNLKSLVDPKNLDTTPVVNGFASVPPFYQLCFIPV
Chain of Catechol O-methyltransferase (Homo sapiens) (P21964 whole entry, looked up): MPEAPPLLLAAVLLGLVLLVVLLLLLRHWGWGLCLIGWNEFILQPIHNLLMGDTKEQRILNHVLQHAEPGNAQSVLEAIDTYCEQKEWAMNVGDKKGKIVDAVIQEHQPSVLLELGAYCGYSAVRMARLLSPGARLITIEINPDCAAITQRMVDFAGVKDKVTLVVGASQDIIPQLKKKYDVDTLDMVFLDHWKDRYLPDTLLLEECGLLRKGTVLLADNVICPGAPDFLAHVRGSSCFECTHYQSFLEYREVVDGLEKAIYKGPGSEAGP
Chain of Cytochrome P450 2D6 (Homo sapiens) (P10635 whole entry, looked up): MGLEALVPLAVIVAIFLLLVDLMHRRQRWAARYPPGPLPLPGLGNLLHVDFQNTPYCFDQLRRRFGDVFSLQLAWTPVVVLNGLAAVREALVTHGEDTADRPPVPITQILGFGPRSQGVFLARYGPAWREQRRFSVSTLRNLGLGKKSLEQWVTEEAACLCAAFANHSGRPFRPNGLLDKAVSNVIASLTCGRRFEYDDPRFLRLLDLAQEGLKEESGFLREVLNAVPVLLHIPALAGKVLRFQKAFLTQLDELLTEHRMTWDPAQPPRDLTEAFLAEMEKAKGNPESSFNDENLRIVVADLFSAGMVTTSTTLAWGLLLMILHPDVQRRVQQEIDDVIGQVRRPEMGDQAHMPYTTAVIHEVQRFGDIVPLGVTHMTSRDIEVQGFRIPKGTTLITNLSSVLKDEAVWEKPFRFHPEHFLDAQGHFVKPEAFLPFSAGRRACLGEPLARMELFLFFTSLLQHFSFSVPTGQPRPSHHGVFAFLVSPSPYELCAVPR

As for `c1ccc(Cn2c(-c3ccc(OCC(C4CCNCC4)n4c(-c5ccccc5)nc5ccccc54)cc3)nc3ccccc32)cc1` (configuration not stated), the Potency entry in assay [1], in assay [9], in assay [10], in assay [11], in assay [12] and in assay [13] was “inactive” in each case. Also, the Potency result with CASKI, in the assay on Es-2, with HeLa, in the assay on Hek293T, in the assay with JEG-3 and in the assay with OV90 was “inactive” each time. Besides, the Potency entry in the assay with PA-1, with Tov-21-G and in the assay on Tov112D was “inactive” each time. Also, the outcome in assay [2] is “inactive”. In addition, the figures for the Potency in [3] and in assay [4] were 6.61 µM (active) and 5.9 µM (active), respectively. In addition, the activity in assay [5] is -14.2%; in assay [7], -61.3%; in assay [8] it was -1.77%. For the same compound, the activity change, negative = inhibition in [6] is -5.98%. Further, the Z-AUC in assay [14] was 0.308 (inactive); in assay [14] (measured here: PEO1 parental Z-AUC), -0.228; in [14] (measured here: PEO4 Z-AUC) it was -0.72.
For the compound `CCN1CCC[C@@H]1CNC(=O)c1ccc2c(c1)NC(=O)/C(=C/c1ccccc1F)S2`, the Potency entry in assay [15], in assay [1], in [9], in [11], in [17] and in [12] was “inactive” throughout. In addition, the Potency result (in assay [13]; with C33A; with Es-2; in the assay on HeLa; in the assay on Hek293T; with JEG-3) was “inactive” each time. Moreover, the Potency result in the assay with Tov-21-G and with Tov112D was “inactive” in each case. The Potency is 12 µM (active) in assay [16] and 4.59 µM (active) in assay [3]. Besides, the activity in assay [5] is -24.5%; in assay [7] it was -32%; in assay [8], -20.2%. Further, the activity change, negative = inhibition in assay [6] is -8.4%.
Take `Fc1ccc(C2CCNC[C@H]2COc2ccc3c(c2)OCO3)cc1` (some centres not stated): the Potency entry in assay [1], in assay [10], in [11], in [17], in assay [12] and in assay [13] was “inactive” in each case. The Potency result in the assay on HeLa, in the assay with Hek293T, with JEG-3, with PA-1 and in the assay on Tov112D was “inactive” throughout. The outcome in assay [2] was “inactive”. For the same compound, the Potency in assay [3] was 18.3 µM (active); in [4], 11.5 µM (active); with Es-2 it was 22.4 µM (active).
For the compound `C=C(C)C(=O)O[C@H]1[C@H]2C(=C)C(=O)O[C@@H]2C[C@@H](C)[C@@H]2O[C@@H]2C(=O)[C@](C)(O)[C@@H]1OC(C)=O`, the Potency result in [15], in assay [1], in assay [9], in [10], in assay [11] and in assay [12] was “inactive” throughout. In addition, the Potency result (in assay [13]; with HeLa; in the assay with OV90; with Tov112D) was “inactive” throughout. In addition, the outcome in [2] was “inactive”. Besides, the Potency is 2.82 µM (active) in [3], 1.42 µM (active) in assay [4], 10 µM (active) in the assay with Hek293T and 2.51 µM (active) with SKOV3.
Turning to `OC(CNCCc1c[nH]c2ccccc12)Cn1c2ccccc2c2ccccc21` (configuration not stated), the Potency in assay [18] is 16.4 µM (active); in [19], 0.268 µM (active); in assay [16], 0.952 µM (active); in assay [3], 5.15 µM (active); in assay [4] it was 4.59 µM (active). The Potency result in [15], in [1], in [9], in assay [10], in assay [11] and in assay [17] was “inactive” throughout. Also, the Potency entry (in [12]; in assay [13]; with Es-2; in the assay on HeLa; with Hek293T; with JEG-3) was “inactive” throughout. Also, the Potency result with OV90, with PA-1, with Tov-21-G and in the assay on Tov112D was “inactive” each time. The outcome in assay [2] was “inactive”.
